In PubChem BioAssay one finds composite z-score data, which are given here for 36 compounds.

Test system in the first experiment: not listed separately
The experiment in a line: probe aLAP1 signal on lysate-treated microarray – cell lysate, small-molecule microarray, COS7 lysate, primary screen (AID 1124).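 Also: lysate comes from COS7 cells expressing LAP1 and is applied at 0.3 µg/mL; score merges spot fluorescence near 667 nm with signal-to-noise over triplicate slides.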 Conditions: probe aLAP1, fluorescence, higher = more signal.
For the compound `COC(=O)c1c(CC[C@@H](CO)NC(=O)N[C@@H](Cc2ccccc2)Cn2cc(-c3cncn3C)nn2)oc(C(C)=O)c1C(=O)OC`, the composite z-score worked out at 0.512.
As to `C=CCC(OC(C)=O)[C@@H]1[C@@H](N(Cc2ccc(-c3cccc(C(F)(F)F)c3)o2)C(=O)c2cccc3ccccc23)c2cc(OCCCO)ccc2N1C(=O)c1ccc2ccccc2n1` (stereo partly drawn), the composite z-score was -0.202.
With `CC(=O)NCCCC[C@@H]1NC(=O)[C@H]2C[C@@H](C(=O)NCCCCCC[N+](C)(C)C)[C@@H](c3ccc(O)cc3)N2C1=O`, the composite z-score was found to be 0.527.
Same read-out and setting: then `N#Cc1ccc(C(O)C2C=CC3C(=O)NC(=O)C3N2Nc2ccccn2)cc1` (stereo not drawn), with 0.711.
For `C=CCNC(=O)[C@H]1[C@@H]2C(=O)O[C@@H](c3ccccc3)[C@@H](c3ccccc3)N2[C@@H](c2ccccc2OCCO)[C@]12C(=O)N(C(=O)OCCOC)c1ccccc12`, the composite z-score was found to be 0.883.
Turning to `C=CC[C@]1(C(=O)NCc2ccccc2)COC(c2ccc(OCCCO)cc2)=N1`, the composite z-score is 1.46.
The same measure, in the same setting: the value for `COc1cc2c(cc1O)C(C1CC1)N(Cc1ccc([N+](=O)[O-])o1)CC2` (stereo not drawn) was 1.03.
The same measure, in the same setting: then `CCOC(=O)C[C@H]1[C@H](OC(=O)c2ccc(C(=O)c3ccccc3)cc2)[C@@H](NC(=O)c2ccc3ccccc3c2)c2cc(OCCCO)ccc2N1C(=O)c1ccc2ccccc2n1`, with 0.653.
`CC(C)(C)N1CC=CC23O[C@@H]4/C=C\CCCOC(=O)C4[C@H]2C(=O)N(CCCCCCO)[C@@H]3C1=O` (stereo partly drawn): the composite z-score was 0.495.
With `CCC[C@@H]1C=C(C(=O)OCC)[C@H](c2ccccc2)N1S(=O)(=O)c1ccc(C)cc1`, the composite z-score was found to be 1.29.
Compound `O=C1OCCC=C[C@H]2OC34C=CCN(CCN5CCOCC5)C(=O)[C@H]3N(CCCO)C(=O)[C@@H]4C12` (stereo partly drawn) returned a composite z-score of -0.0411.
The same measure, in the same setting: then `CCOC(=O)C1=C[C@@H](C(C)(C)C)N(S(=O)(=O)c2ccc(C)cc2)[C@H]1c1ccccc1Cl`, with 0.472; and `C[C@H]1C2[C@H](Cc3ccccc3)NC(=O)[C@]23C(=O)NCC(=O)N2CCC[C@H]2C(=O)NC/C=C\C/C=C/C3[C@@H]2O[C@]12C` (stereo partly drawn), with -0.632.
Compound `COc1ccc([Si](C)(C)[C@@H]2[C@@H](CCO)O[C@]3(C(=O)N(Cc4ccccc4)c4ccc(N5C(=O)c6ccccc6Oc6ccccc65)cc43)[C@H]2C)cc1` yielded a composite z-score of -0.0345.
On the same count and under the same terms, the value for `COCCOC(=O)N1C(=O)[C@@]2(c3ccccc31)[C@H](C(N)=O)[C@H]1C(=O)O[C@H](c3ccccc3)[C@H](c3ccccc3)N1[C@@H]2c1ccc(OCCO)cc1` was 0.103.
`COCCCNC(=O)[C@@H]1c2ccccc2C(=O)N(Cc2cc(C(F)(F)F)cc(C(F)(F)F)c2)[C@H]1c1ccc(CO)cc1` registered a composite z-score of -0.182.
For the compound `NCCCC[C@@H]1NC(=O)[C@H]2C[C@@H](C(=O)NCc3ccc(F)cc3)[C@@H](c3ccc(O)cc3)N2C1=O`, the composite z-score turned out to be 0.313.
The same measure, in the same setting: then `CC(C)C[C@@H]1NC(=O)[C@H]2C[C@@H](C(=O)NCCCCCNC(=O)CS)[C@@H](c3ccc(O)cc3)N2C1=O`, with 0.873; and `COC(=O)C(CC#Cc1ccc2c(c1)[C@]1(C(=O)N2)[C@H](c2ccc(O)cc2)N2[C@H](c3ccccc3)[C@H](c3ccccc3)OC(=O)[C@H]2[C@@H]1C(=O)N1CCc2cc(OC)c(OC)cc2C1)C(=O)OC`, with 1.05.
Regarding `C=CCNC(=O)[C@@H]1[C@H]2C(=O)O[C@H](c3ccccc3)[C@H](c3ccccc3)N2[C@H](c2ccccc2OCCO)[C@@]12C(=O)N(C(=O)OCCOC)c1ccc(C#CCCO)cc12`, the composite z-score was found to be 0.77.
For the compound `COc1ccc(CCNC(=O)[C@@]2(Sc3ccc(C)cc3)CC(=O)N(Cc3cc(C(F)(F)F)cc(C(F)(F)F)c3)[C@@H]2c2ccc(CO)cc2)cc1`, the composite z-score was found to be 0.538.
Same read-out and setting: the value for `Cc1ccccc1C(O)C1C=CC2C(=O)N(c3ccccc3)C(=O)C2N1Nc1ccccc1F` (stereo not drawn) was -0.0703; that for `NCCCC[C@@H]1NC(=O)[C@H]2C[C@@H](C(=O)NCc3ccc(F)cc3)[C@@H](c3cccc(OCCO)c3)N2C1=O` was 0.251.
`Cc1c(NC(=O)/C(C#N)=C/c2ccc(Cl)cc2)c(=O)n(-c2ccccc2)n1C` gave a composite z-score of 0.761.
Same read-out and setting: then `[N-]=[N+]=NCc1ccccc1C[C@]1(C(=O)N2CCOCC2)N=C(c2ccc(OCCCO)cc2)O[C@H]1c1ccccc1CN=[N+]=[N-]`, with 0.853.
The same measure, in the same setting: then `CCC(CC)C(O)C1C=CC2C(=O)N(C)C(=O)C2N1N1CCCCC1` (stereo not drawn), with 0.502; and `COCCOC(=O)N1C(=O)[C@@]2(c3cc(C#Cc4ccc(OC)cc4)ccc31)[C@H](c1ccc(OCCO)cc1)N1[C@H](c3ccccc3)[C@H](c3ccccc3)OC(=O)[C@H]1[C@@H]2C(=O)N1CCCCCCC1`, with 1.23.

For another experiment, the system named is Sam68 (KHDRBS1). The experiment in a line: compounds binding KHDRBS1 protein – biochemical, small-molecule microarray, 635 nm fluorescence, primary screen (AID 1125).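 Also: score merges 667 nm channel intensity with signal to noise over triplicate slides.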 Conditions: higher = more signal.
`NC(=O)NCC#Cc1ccc2c(c1)[C@]1(C(=O)N2)[C@H](C(=O)N2CCCCCCC2)[C@H]2C(=O)O[C@H](c3ccccc3)[C@H](c3ccccc3)N2[C@@H]1c1ccc(O)cc1`: the composite z-score came to 1.07.
In the case of `COCCOC(=O)N1C(=O)[C@@]2(c3cc(C#CC4=CCCCC4)ccc31)[C@H](C(=O)N1CCN(c3ncccn3)CC1)[C@H]1C(=O)O[C@H](c3ccccc3)[C@H](c3ccccc3)N1[C@@H]2c1ccccc1OCCO`, the composite z-score is 1.31.
As to `COCCOC(=O)N1C(=O)[C@@]2(c3cc(C#CC4(O)CCCCCC4)ccc31)[C@H](c1ccccc1OCCO)N1[C@H](c3ccccc3)[C@H](c3ccccc3)OC(=O)[C@H]1[C@@H]2C(=O)N1CCCCCCC1`, the composite z-score was determined as 1.29.
As for `CCCCC=C[C@@H](NC(=O)c1ccc(C(F)(F)F)cc1)c1ccccc1`, the composite z-score is -0.0265.
`C=CCC(OC(C)=O)[C@@H]1[C@@H](N(Cc2ccc(-c3ccccc3)cc2)C(=O)c2ccc(C)cc2)c2cc(OCCCO)ccc2N1C(=O)c1ccc2ccccc2c1` (stereo partly drawn) registered a composite z-score of -0.15.
`CCCCC(=C=CC[C@@H](O)c1cccc(OCCO)c1)CCO` displayed a composite z-score of 0.158.
Same read-out and setting: then `CCOC(=O)C[C@H]1[C@H](OC(=O)Cc2ccc3c(c2)OCO3)[C@@H](NC(=O)c2ccccc2)c2cc(OCCCO)ccc2N1C(=O)Cc1ccc(OC)cc1`, with 0.683.
Same read-out and setting: the value for `CCCCN1CC=CC23O[C@@H]4C=CCOC(=O)[C@@H]4[C@H]2C(=O)N(C(CO)C(C)C)[C@@H]3C1=O` (stereo partly drawn) was -0.616.
The same measure, in the same setting: the value for `COC(=O)[C@@]1(Cc2ccc(OC)cc2)[C@@H]2[C@@H](CC(=O)[C@H]2CC(=O)C(=O)N2CCCC2)CN1C(=O)c1ccccc1` was 1.09.
For the compound `COC(=O)c1c(CC[C@@H](CO)NC(=O)N[C@@H](Cc2ccccc2)Cn2cc(-c3cncn3C)nn2)oc(C(C)=O)c1C(=O)OC`, the composite z-score turned out to be 1.21.
Still for that read-out and setting: then `C=CCC(OC(C)=O)[C@@H]1[C@@H](N(Cc2ccc(-c3cccc(C(F)(F)F)c3)o2)C(=O)c2cccc3ccccc23)c2cc(OCCCO)ccc2N1C(=O)c1ccc2ccccc2n1` (stereo partly drawn), with -0.258; and `CC(=O)NCCCC[C@@H]1NC(=O)[C@H]2C[C@@H](C(=O)NCCCCCC[N+](C)(C)C)[C@@H](c3ccc(O)cc3)N2C1=O`, with 1.17; and `N#Cc1ccc(C(O)C2C=CC3C(=O)NC(=O)C3N2Nc2ccccn2)cc1` (stereo not drawn), with -0.106.
Still for that read-out and setting: the value for `C=CCNC(=O)[C@H]1[C@@H]2C(=O)O[C@@H](c3ccccc3)[C@@H](c3ccccc3)N2[C@@H](c2ccccc2OCCO)[C@]12C(=O)N(C(=O)OCCOC)c1ccccc12` was 1.21; that for `C=CC[C@]1(C(=O)NCc2ccccc2)COC(c2ccc(OCCCO)cc2)=N1` was -0.297.
`COc1cc2c(cc1O)C(C1CC1)N(Cc1ccc([N+](=O)[O-])o1)CC2` (stereo not drawn) displayed a composite z-score of 0.835.
Take `CCOC(=O)C[C@H]1[C@H](OC(=O)c2ccc(C(=O)c3ccccc3)cc2)[C@@H](NC(=O)c2ccc3ccccc3c2)c2cc(OCCCO)ccc2N1C(=O)c1ccc2ccccc2n1`: the composite z-score amounted to 1.09.
On the same count and under the same terms, the value for `CC(C)(C)N1CC=CC23O[C@@H]4/C=C\CCCOC(=O)C4[C@H]2C(=O)N(CCCCCCO)[C@@H]3C1=O` (stereo partly drawn) was -1.35; that for `CCC[C@@H]1C=C(C(=O)OCC)[C@H](c2ccccc2)N1S(=O)(=O)c1ccc(C)cc1` was 1.3.
Same read-out and setting: the value for `O=C1OCCC=C[C@H]2OC34C=CCN(CCN5CCOCC5)C(=O)[C@H]3N(CCCO)C(=O)[C@@H]4C12` (stereo partly drawn) was -0.119; that for `CCOC(=O)C1=C[C@@H](C(C)(C)C)N(S(=O)(=O)c2ccc(C)cc2)[C@H]1c1ccccc1Cl` was 1.32; that for `C[C@H]1C2[C@H](Cc3ccccc3)NC(=O)[C@]23C(=O)NCC(=O)N2CCC[C@H]2C(=O)NC/C=C\C/C=C/C3[C@@H]2O[C@]12C` (stereo partly drawn) was -0.158.
Consider `COc1ccc([Si](C)(C)[C@@H]2[C@@H](CCO)O[C@]3(C(=O)N(Cc4ccccc4)c4ccc(N5C(=O)c6ccccc6Oc6ccccc65)cc43)[C@H]2C)cc1`, for which the composite z-score was -0.809.
The same measure, in the same setting: then `COCCOC(=O)N1C(=O)[C@@]2(c3ccccc31)[C@H](C(N)=O)[C@H]1C(=O)O[C@H](c3ccccc3)[C@H](c3ccccc3)N1[C@@H]2c1ccc(OCCO)cc1`, with 1.31; and `COCCCNC(=O)[C@@H]1c2ccccc2C(=O)N(Cc2cc(C(F)(F)F)cc(C(F)(F)F)c2)[C@H]1c1ccc(CO)cc1`, with 0.299; and `NCCCC[C@@H]1NC(=O)[C@H]2C[C@@H](C(=O)NCc3ccc(F)cc3)[C@@H](c3ccc(O)cc3)N2C1=O`, with 1.19.
In the case of `CC(C)C[C@@H]1NC(=O)[C@H]2C[C@@H](C(=O)NCCCCCNC(=O)CS)[C@@H](c3ccc(O)cc3)N2C1=O`, the composite z-score was determined as 1.31.
Compound `COC(=O)C(CC#Cc1ccc2c(c1)[C@]1(C(=O)N2)[C@H](c2ccc(O)cc2)N2[C@H](c3ccccc3)[C@H](c3ccccc3)OC(=O)[C@H]2[C@@H]1C(=O)N1CCc2cc(OC)c(OC)cc2C1)C(=O)OC` had a composite z-score of 1.32.
Same read-out and setting: the value for `C=CCNC(=O)[C@@H]1[C@H]2C(=O)O[C@H](c3ccccc3)[C@H](c3ccccc3)N2[C@H](c2ccccc2OCCO)[C@@]12C(=O)N(C(=O)OCCOC)c1ccc(C#CCCO)cc12` was 1.29; that for `COc1ccc(CCNC(=O)[C@@]2(Sc3ccc(C)cc3)CC(=O)N(Cc3cc(C(F)(F)F)cc(C(F)(F)F)c3)[C@@H]2c2ccc(CO)cc2)cc1` was -1.13.
On the same count and under the same terms, the value for `Cc1ccccc1C(O)C1C=CC2C(=O)N(c3ccccc3)C(=O)C2N1Nc1ccccc1F` (stereo not drawn) was 1.23.
